For 40 molecules, growth results are on record in PubChem BioAssay (NCI).

Values joined by “and” are separate entries in the source; they are usually repeats but may differ in a detail not shown here. Equal entries are not always repeated. This is part of a sample that, as a whole, favours compounds with a hit. Of some 83,000 tested, about 20% had one in any assay.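 Compound tested at a single concentration for 48 hours in 96-well plates; a percent growth value below 10 was scored as active.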 Unmarked numbers belong to inactive results. Active and inactive are the calls of the source.

The test has as its system MDA-MB-468 breast. Put plainly: NCI-60 one-dose screen, 48 h (100 = growth as untreated, 0 = no growth, -100 = all killed). The settings on record: 10 µM unless noted.
With `CN(C)c1ccc(C(=N)c2ccc(N(C)C)cc2)cc1`, the growth is -45.5% (active) and -18.9% (active).
As for `NC(=O)c1c(NC(=O)c2ccc(C(F)(F)F)cc2)sc2c1CCC(=O)C2`, the growth is -30.7% (active).
Under `O=c1[nH]c(=S)[nH]c(=O)n1Cc1cccc2ccccc12` stands 107%.
Under `COc1cnc2c(c1)C(=O)c1c-2n(CCCN2CCN(C)CC2)c(=O)c2cc([N+](=O)[O-])ccc12` stands -57.9% (active); under `COc1ccc(C2CCCCC2=O)cc1` (stereo not given), 109%; under `COc1ccc(-c2nn3c(-c4ccccc4F)nnc3s2)cc1`, 6.82% (active).
Under `Cc1cccc(C)c1NC(=O)CSC(=S)N1CCN(CCOCCO)CC1` stands 127%.
For the molecule `C=C(C)[C@@H]1CC[C@]2(C(=O)O)CC[C@]3(C)[C@H](CC[C@@H]4[C@@]5(C)C[C@@H](CC#Cc6ccc(Br)cc6)C(=O)C(C)(C)[C@@H]5CC[C@]43C)[C@@H]12`, the growth is 6.26% (active).
Turning to `NC1=NC(c2ccccc2OS(=O)(=O)c2ccc(Br)cc2)n2c(nc3ccccc32)N1` (stereo not given), the growth was 104%.
Consider `O=C1Nc2ccccc2/C1=C/c1ccc(COCC2CO2)n1-c1ccc(O)cc1` (stereo not given), for which the growth is 95.9%.
Under `Cc1ccc(S(=O)(=O)N/N=C\c2cc(Cl)ccc2O)cc1` stands 68.4%; under `O=C(NCCN1CCOCC1)c1cncnc1Nc1ccc2c(ccn2Cc2ccccn2)c1`, 98%; under `CN(C)c1nc(-c2cccs2)n2nc(-c3ccco3)cc2n1`, 7.52% (active).
Consider `O=S(=O)(O)c1ccc(O)c2ccccc12`, for which the growth is 104%.
In the case of `COC(=O)[C@H]1[C@H](OC)[C@@H](OC(=O)/C=C/c2ccncc2)CC2CN3CCc4c([nH]c5cc(OC)ccc45)[C@@H]3C[C@@H]21` (stereo not given in full) it was 53.6%.
For the molecule `COC(=O)N[C@H]1CCc2c(Cl)c(OC)c(OC)c(OC)c2-c2ccc(SC)c(=O)cc21`, the growth is -18.8% (active).
`O=c1c2cccc3c(NC4CCCCC4)ccc(c32)c2nc3ccccc3n12`: the growth was -4.69% (active).
In the case of `NC(Cc1ccccc1)C(=O)NC(Cc1ccccc1)C(=O)O` (stereo not given) it was 102% and 92.8%; in that of `CN(C)CC(=O)Nc1nc(-c2cccc(NS(=O)(=O)c3cccc4c(N(C)C)cccc34)c2)cs1`, 62%; in that of `COCC[C@H]1CCC/C=C/[C@@H]2C[C@H](O)C[C@H]2[C@H](O)/C=C/C(=O)O1`, -50.7% (active).
As for `COc1ccc(-c2nc3ccc4[nH]ncc4c3c3c2CCCC3)cc1B(O)O`, the growth was 31.5%.
On to `O=C1/C(=C/c2ccc(Cl)cc2)COc2ccc(O)cc21`, for which the growth is 85.1%.
For `Cc1ccc(NC(=O)c2ccc(CN3CCN(C)CC3)cc2)cc1Oc1ccc(-c2[nH]nc3ncnc(N)c23)cc1`, the growth is 59.3%.
In the case of `COc1cc2cc3cc4cc(OC)c(OC)cc4c(C)[n+]3cc2cc1OC` (tested in a mixture with another compound) it was 44%.
Under `O=C(CS(=O)c1oc(-c2cccs2)nc1S(=O)(=O)c1ccc(Br)cc1)c1ccccc1` (stereo not given) stands 101%.
For `Clc1nccc2c(-c3csc(-c4c[nH]c5ccccc45)n3)c[nH]c12`, the growth was 29.2%.
Under `CC(C)CC1NC(=O)C(CCCN)NC(=O)C(C(C)C)NC(=O)C2CCCN2C(=O)C(Cc2ccccc2)NC(=O)C(CC(C)C)NC(=O)C(CCCN)NC(=O)C(C(C)C)NC(=O)C2CCCN2C(=O)C(Cc2ccccc2)NC1=O` (stereo not given) stands -78.1% (active); under `CCCC(=O)NC(c1ccc2c(c1)OC(F)(F)O2)c1cc(C)c2cccnc2c1O` (stereo not given), -14.7% (active).
In the case of `O=C1COCCN1c1ccc(NCc2cn(Cc3ccc(F)cc3)c3ccccc23)cc1` it was -66.9% (active).
As to `NC1=NC2(CCCC2)N(c2ccc(S(=O)(=O)Nc3nccs3)cc2)C(N)=N1`, the growth was 90.7%.
With `Cc1cc(-c2ccccc2)cc(C)n1`, the growth is 103%.
Under `COc1cc(NS(C)(=O)=O)ccc1Cc1c2ccccc2nc2ccccc12` stands -14.1% (active).
With `C[C@H]1[C@H](C)CC[C@]2(C(=O)O)CC[C@]3(C)C(=CC[C@@H]4[C@@]5(C)C[C@@H](Cc6cn([C@@H]7O[C@H](CO)[C@@H](O)[C@H](O)[C@H]7O)nn6)[C@H](O)C(C)(C)[C@@H]5CC[C@]43C)[C@H]12`, the growth is 94.1%.
Turning to `CCCCCc1ccc(S(=O)(=O)Nc2cc(-c3csc(NC(=O)CN4CCN(CCO)CC4)n3)ccc2OC)cc1`, the growth was 69.1%.
Under `O=C(CSc1ccc(-c2nc3ccccc3[nH]2)cn1)N1CCN(c2ccccc2F)CC1` stands 53.1%.
Consider `NCc1cn2cc(Cl)sc2n1`, for which the growth is 101%.
In the case of `Cc1c2c(cc[n+]1Cc1ccccc1)c1ccc(OCc3ccccc3)cc1n2Cc1ccccc1` it was -42.3% (active).
With `CCc1ccc(-c2ccc(-n3nc(C)c4c(N)nc(Cc5ccccc5)nc43)cc2)cc1`, the growth was 38.9%.
As to `CCOC(=O)C1=C(C)Nc2nnc(Nc3ccccc3)n2C1c1ccccc1` (stereo not given), the growth was 68.4%.
Take `O=CNc1ccc2c(c1)Cc1cc([N+](=O)[O-])ccc1-2`: the growth was -29.6% (active).
